High-throughput results: PubChem BioAssay, National Center for Advancing Translational Sciences (NCATS)
This excerpt belongs to a sample that is enriched for hits.
CBFb-RUNX1 inh: qHTS Assay for Compounds Blocking the Interaction Between CBF-beta and RUNX1 for the Treatment of Acute Myeloid Leukemia | Runt-related transcription factor 1 (Homo sapiens) + Core-binding factor subunit beta … | AlphaScreen CBFb-His/RUNX1-biotin binding, biochemical | Potency, µM (top dose mostly 59.8 µM), inactives show top-dose activity, negative = inhibition, usual class: inhibitors | 230,000 tested, under 10 active | AID 1477, 2009; active means well fitted curve in the direction sought with a large enough effect; inconclusive means small, poorly fitted or top-dose-only effect, or effect the other way, or another doubt; inactive means no such curve, though single readings can be large or run the other way; further: % of control where 0% means no effect
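Compounds were screened at multiple concentrations against a preformed CBF-beta(His)/RUNX1(biotin) complex (30 nM of each) for 15 min at room temperature, followed by 90 min with nickel and streptavidin beads and AlphaScreen reading.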
ClpP mod: qHTS Assay for Activators of ClpP | purified B. subtilis ClpP, FRET peptide cleavage, 20 min | 340,000 tested, 1.9% active | ATP-dependent Clp protease proteolytic subunit (Bacillus subtilis (strain 168)), P80244 | Potency, µM (doses to about 57.5 µM), for the others: at the highest dose activity change, negative = active; active means well fitted falling curve with a large enough effect; inconclusive means small, poorly fitted or top-dose-only effect; inactive means no such curve, though single readings can be large or run the other way; further: potency means the concentration at half of the fitted maximal effect; the source files actives as falling curves though it sought activators and does not explain the sign; nearly all actives have a fitted effect of over 65% in size
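Purified B. subtilis ClpP, 10 microg/mL final in Tris/HCl pH8 with KCl, BSA, glycerol and Tween-20, cleaved an Abz/nitrotyrosine-quenched decapeptide. Fluorescence (ex 320, em 430) was read at 0 and 20 min at room temperature. Delta was normalized to 5.8 microM ADEP and DMSO/no-enzyme controls.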
Rango-impB inh: qHTS Assay for Inhibitors of Rango (Ran-regulated importin-beta cargo) - Importin beta complex formation; Rango CFP/YFP FRET sensor + importin beta, 45 min; Potency, µM (titrated, usually from 92.2 µM), for inactives: at the top dose inhibition of complex formation; 340,000 tested, 0.031% active; AID 540263, 2011;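 further: potency means the concentration at half of the fitted maximal effect; 0% = DMSO wells and 100% = buffer wells lacking importin beta; nearly all actives have a fitted effect of over 15% in size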
Target sequence (Q14974 whole entry, looked up): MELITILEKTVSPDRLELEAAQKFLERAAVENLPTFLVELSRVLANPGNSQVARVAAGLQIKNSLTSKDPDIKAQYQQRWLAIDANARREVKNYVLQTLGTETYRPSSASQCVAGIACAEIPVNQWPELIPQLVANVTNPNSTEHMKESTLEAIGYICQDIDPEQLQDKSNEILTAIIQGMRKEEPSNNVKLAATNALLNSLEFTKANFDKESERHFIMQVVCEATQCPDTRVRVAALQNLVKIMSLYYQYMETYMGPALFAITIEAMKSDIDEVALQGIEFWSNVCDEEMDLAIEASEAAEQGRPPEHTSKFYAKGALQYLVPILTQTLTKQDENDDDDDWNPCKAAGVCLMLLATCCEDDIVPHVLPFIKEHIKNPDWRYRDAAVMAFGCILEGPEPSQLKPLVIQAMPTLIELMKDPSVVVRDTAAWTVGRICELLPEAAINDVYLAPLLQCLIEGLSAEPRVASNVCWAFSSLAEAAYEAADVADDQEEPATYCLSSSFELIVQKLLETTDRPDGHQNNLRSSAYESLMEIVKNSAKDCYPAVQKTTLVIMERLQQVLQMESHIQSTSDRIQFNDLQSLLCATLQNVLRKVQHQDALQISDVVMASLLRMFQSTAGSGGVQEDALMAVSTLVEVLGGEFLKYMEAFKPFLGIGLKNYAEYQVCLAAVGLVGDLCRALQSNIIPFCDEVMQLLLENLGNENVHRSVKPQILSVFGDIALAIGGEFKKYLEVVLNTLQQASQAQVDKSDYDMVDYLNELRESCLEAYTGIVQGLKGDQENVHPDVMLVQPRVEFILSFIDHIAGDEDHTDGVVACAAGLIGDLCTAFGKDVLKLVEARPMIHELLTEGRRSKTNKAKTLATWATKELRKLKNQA
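FRET biosensor (snurportin 1 IBB flanked by EYFP and cerulean), 50 nM, with compound 5 min, then 0.125 microM importin beta in PBS, 1 mM DTT, 0.02% Tween-20, 0.1% BSA. CFP/YFP ratio read after 45 min at room temperature; pre-read flags interference.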
Rango dissoc inh: qHTS Assay for Inhibitors of RanGTP induced Rango (Ran-regulated importin-beta cargo) - Importin beta complex dissociation; Biochemical FRET Rango-importin beta, RanGTP-induced dissociation; Snurportin-1 (Homo sapiens) + GTP-binding nuclear protein Ran (Homo sapiens) + Importin …; Potency, µM (highest dose often 46.1 µM), without a hit: at the highest dose activity change, negative = inhibition; AID 540253, 2011; 340,000 tested, 0.071% active; further: potency means the concentration at half of the fitted maximal effect; % of control where 0% means no effect; nearly all actives have a fitted effect of over 45% in size
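Rango FRET biosensor (snurportin-1 IBB flanked by N-terminal EYFP and C-terminal CFP10) at 0.1 uM, with 0.25 uM importin beta in PBS, 1mM DTT, 0.02% Tween-20, 0.1% BSA. 0.6 uM Ran, 2mM GTP and 0.2 uM RCC1 were then added for 45 min at room temperature. Inhibition read as loss of FRET rise.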
MBNL1-CUG inh: qHTS Assay for Inhibitors of MBNL1-poly(CUG) RNA binding; Muscleblind-like protein 1 (Homo sapiens), Q9NR56; TR-FRET MBNL1-His/biotin-(CUG)12 binding, 665/545 ratio; Potency, µM (top dose mostly 57.5 µM), for inactives: top-dose activity change, negative = inhibition, hits mostly inhibitors; 280,000 tested, 0.036% active; active means well fitted inhibition curve with a large enough effect in the signal ratio, with a control signal flat, not every such curve was filed as active; inconclusive means small, poorly fitted or top-dose-only effect, or effect the other way, or a change in a side signal; inactive means no such curve, though single readings can be large or run the other way; the % refers to the signal ratio; further: potency means the concentration at half of the fitted maximal effect; on the % scale 0 is the no-effect control and ±100 the full control effect
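Inhibition of protein-RNA binding appears as loss of TR-FRET between terbium anti-His antibody on MBNL1-His and streptavidin-XL665 on biotin-(CUG)12. Activity is normalized to buffer-only and uninhibited-complex controls.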
Active calls of the source: *; [ ] = remark or other dose. Unless noted, the call rests on the fitted dose curve.

Screening CCOc1ccc2nc(NC(=O)CSc3ccc(Cl)cc3)sc2c1 returned CBFb-RUNX1 inh -2%, ClpP mod -3%, Rango-impB inh 0%, Rango dissoc inh 2% and MBNL1-CUG inh 2%.
`O=C1Nc2ccc(S(=O)(=O)NCc3ccccn3)c3cccc1c23` gave CBFb-RUNX1 inh 2%, ClpP mod -3%, Rango-impB inh inconclusive, Rango dissoc inh 7.3µM* and MBNL1-CUG inh inconclusive.
Screening Cc1nc(Nc2ccccc2)c2nc(-c3ccccc3)n(CCCN3CCCCC3C)c2n1 (stereo unspecified) returned CBFb-RUNX1 inh 13%.
For CSc1nc(NCc2ccccc2)c2c3c(sc2n1)CN(C)CC3 the results were CBFb-RUNX1 inh -1%, ClpP mod 14µM*, Rango-impB inh inconclusive, Rango dissoc inh inconclusive and MBNL1-CUG inh 5%.
Screening N#CC1=C(N)N(c2ccccc2)C(c2cccc([N+](=O)[O-])c2)C1(C#N)C#N (stereo unspecified) returned CBFb-RUNX1 inh -8%, ClpP mod 1%, Rango-impB inh 2%, Rango dissoc inh -8% and MBNL1-CUG inh inconclusive.
For COc1cc2nc(N3CCCN(C)CC3)nc(NC3CCNCC3)c2cc1OC the results were ClpP mod 4%.
O=C(NCCc1ccccc1)c1ccccc1NS(=O)(=O)N1CCCC1 was read as CBFb-RUNX1 inh 3%, ClpP mod 14µM*, Rango-impB inh -2%, Rango dissoc inh 11% and MBNL1-CUG inh 1%.
For Cc1ccc(-c2cc(-c3ccc(C)o3)nc(N)c2C#N)cc1 the results were CBFb-RUNX1 inh -21%, ClpP mod 22µM*, Rango-impB inh inconclusive, Rango dissoc inh inconclusive and MBNL1-CUG inh inconclusive.
Screening Cc1cccc(NC(=O)CCn2cnnn2)c1C returned ClpP mod -6%.
COc1ccc2[nH]c(=O)c(CN(Cc3cccs3)C(=S)Nc3ccccc3)cc2c1 was read as CBFb-RUNX1 inh -8%.
`Cc1ccc(O)c(C(=O)c2cnn(C(=O)COc3ccc(Cl)cc3)c2)c1` gave CBFb-RUNX1 inh -3%, ClpP mod 16µM*, Rango-impB inh 0%, Rango dissoc inh -12% and MBNL1-CUG inh -1%.
For COc1ccc(-c2ccc(C#N)c(OC)n2)cc1 the results were CBFb-RUNX1 inh 28%, Rango-impB inh -4% and Rango dissoc inh 3%.
For COc1ccc(N=c2oc3cc(O)ccc3cc2C(=O)NCC2CCCO2)c(OC)c1 (stereo unspecified) the results were CBFb-RUNX1 inh 6%, ClpP mod 25µM*, Rango-impB inh inconclusive, Rango dissoc inh inconclusive and MBNL1-CUG inh 25%.
Screening Cc1nc(SCC(=O)Nc2ccc(Cl)cc2C(F)(F)F)[nH]c(=O)c1Cc1ccccc1 returned ClpP mod 1%.
For COc1ccccc1C(=O)Nc1ccc(S(=O)(=O)Nc2cc(C)on2)cc1 the results were CBFb-RUNX1 inh 5%, ClpP mod 25µM*, Rango-impB inh 1%, Rango dissoc inh -3% and MBNL1-CUG inh -2%.
For O=C(COc1ccccc1F)Nc1ccc2nc(SCc3ccccc3)sc2c1 the results were ClpP mod -12%.
`CCOc1ccc(CN2CCNC(=O)C2CC(=O)NCCN2CCOC2=O)cc1` (stereo unspecified) gave ClpP mod 28µM*, Rango-impB inh 1%, Rango dissoc inh 4% and MBNL1-CUG inh 7%.
For CC1Cc2ccccc2N1C(=O)c1ccc(F)c(S(=O)(=O)N2CCOCC2)c1 (stereo unspecified) the results were ClpP mod 28µM*, Rango-impB inh -1% and Rango dissoc inh -15%.
`CC1CCN(C(=O)CSc2ccc(-c3ccc(F)cc3)nn2)CC1` gave CBFb-RUNX1 inh -5%, ClpP mod 32µM*, Rango-impB inh 1%, Rango dissoc inh 6% and MBNL1-CUG inh 4%.
Screening CCC1CN(C(=O)Nc2cc(C)cc(C)c2)c2ccccc2O1 (stereo unspecified) returned ClpP mod -1%.
`CCCn1nc(Oc2nc(SC)nc(N(C)C)n2)ccc1=O` gave CBFb-RUNX1 inh 4%, ClpP mod 25µM*, Rango-impB inh -1%, Rango dissoc inh 13% and MBNL1-CUG inh 1%.
`COc1cc2c(=O)n(Cc3ccccc3)c(=O)n(CC(=O)NCCc3ccccc3)c2cc1OC` gave CBFb-RUNX1 inh -2%, ClpP mod 28µM*, Rango-impB inh 1%, Rango dissoc inh -5% and MBNL1-CUG inh 1%.
CCc1ccc(NS(=O)(=O)c2ccc3[nH]cc(C(=O)N(C)Cc4ccco4)c(=O)c3c2)cc1 was read as CBFb-RUNX1 inh -19%, ClpP mod -28%, Rango-impB inh inconclusive, Rango dissoc inh inconclusive and MBNL1-CUG inh 13%.
Cc1cccc(CN2C(=O)CC(c3ccc(Cl)cc3)c3c(C)nn(-c4nc(C)cc(C)n4)c32)c1 (stereo unspecified) was read as ClpP mod 2%.
Screening O=C(Nc1ccc(F)cc1F)c1cc2n(n1)C(C(F)(F)F)C1CCCCC1N2 (stereo unspecified) returned CBFb-RUNX1 inh 6%, ClpP mod 28µM*, Rango-impB inh inconclusive, Rango dissoc inh -6% and MBNL1-CUG inh -8%.
For O=c1c2ccccc2nc(-c2ccoc2)n1CCc1ccccc1 the results were CBFb-RUNX1 inh 3%, ClpP mod 25µM*, Rango-impB inh 8%, Rango dissoc inh 0% and MBNL1-CUG inh -9%.
Screening O=C(NCCc1csc(-c2ccccc2)n1)c1cccs1 returned CBFb-RUNX1 inh 6%, ClpP mod inconclusive, Rango-impB inh -2%, Rango dissoc inh -11% and MBNL1-CUG inh 2%.
CC(C)c1ccc(NC(=O)c2cc3c([nH]c2=O)CC(C)(C)CC3=O)cc1 was read as ClpP mod 0%.
Screening N#Cc1nc(-c2ccccc2Cl)oc1N1CCOCC1 returned CBFb-RUNX1 inh 1%, ClpP mod 8.9µM*, Rango-impB inh 4%, Rango dissoc inh -7% and MBNL1-CUG inh 2%.
Screening CCOC(=O)c1cc(C#N)c(N2CCCC2)nc1-c1ccccc1 returned CBFb-RUNX1 inh inconclusive, ClpP mod 28µM*, Rango-impB inh -3%, Rango dissoc inh -26% and MBNL1-CUG inh 14%.
`Nc1c(C(=O)NCc2ccc(F)cc2)c2nc3ccccc3nc2n1CCCN1CCOCC1` gave CBFb-RUNX1 inh inconclusive, ClpP mod 35µM*, Rango-impB inh inconclusive, Rango dissoc inh inconclusive and MBNL1-CUG inh 8%.
